aDG glyco up: activators of alpha-DG glycosylation, primary screen, uHTS, Pro5-aDG cells, AlphaScreen. AID 624168, 2012. hit rate 0.22% among 360,000. activation, % at 10 µM. alpha-DG glycosylation AlphaScreen (IIH6); 0% Pro5, 100% B10-LARGE cell signal;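 active means activation of at least 8% versus controls, or a plate z-score of at least 8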;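 further: Pro5 are CHO cells carrying HIG-tagged alpha-DG that lacks glycosylation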
APOBEC3A inh: APOBEC3A ssDNA deaminase inhibitors, primary screen, selectivity assay for APOBEC3G inhibitor project, biochemical, FAM/TAMRA oligo cleavage fluorescence. AID 493011, 2011. DNA dC->dU-editing enzyme APOBEC-3A (Homo sapiens), P31941. inhibition, % at 20 µM. hit rate 0.41% among 330,000. recombinant A3A, FAM/TAMRA ssDNA deamination fluorescence;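 active means at least 40% inhibition at 20 µM here, with at most 30% in a related deaminase screen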
ALR inh: inhibitors of human ALR sulfhydryl oxidase, primary screen, biochemical, H2O2 detection, HRP-luminol luminescence, single point | FAD-linked sulfhydryl oxidase ALR (Homo sapiens), P55789 | purified ALR, DTT oxidation | inhibition, % (concentration not given with the values) | hit rate 3.8% among 290,000;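 active means mean replicate inhibition above about 79%, with every replicate also reaching it, limit read from the data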
Target sequence (P55789 whole entry, looked up): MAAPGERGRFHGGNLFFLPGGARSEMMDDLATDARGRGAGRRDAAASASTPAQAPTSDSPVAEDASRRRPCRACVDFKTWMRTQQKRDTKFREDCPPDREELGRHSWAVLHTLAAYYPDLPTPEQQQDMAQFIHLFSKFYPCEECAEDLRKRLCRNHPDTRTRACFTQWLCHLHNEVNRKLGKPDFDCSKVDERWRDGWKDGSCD
APOBEC3G inh: APOBEC3G DNA deaminase inhibitors, primary screen, biochemical, fluorescence, single-stranded DNA substrate, uHTS; DNA dC->dU-editing enzyme APOBEC-3G (Homo sapiens), Q9HC16; recombinant A3G, ssDNA deamination FAM/TAMRA fluorescence; inhibition, % at 20 µM; hit rate 0.28% among 330,000;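 active means inhibition of at least 40% at 20 µM, with no more than 30% in the related APOBEC3A deaminase screen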
PHOSPHO1 block: PubChem AID 1565; hit rate 1.1% among 290,000; recombinant PHOSPHO1, absorbance phosphatase assay; inhibition, % at 13.3 µM; Phosphoethanolamine/phosphocholine phosphatase (Homo sapiens), Q8TCT1; in the data active means inhibition above about 60%
Target sequence (Q8TCT1 whole entry, looked up): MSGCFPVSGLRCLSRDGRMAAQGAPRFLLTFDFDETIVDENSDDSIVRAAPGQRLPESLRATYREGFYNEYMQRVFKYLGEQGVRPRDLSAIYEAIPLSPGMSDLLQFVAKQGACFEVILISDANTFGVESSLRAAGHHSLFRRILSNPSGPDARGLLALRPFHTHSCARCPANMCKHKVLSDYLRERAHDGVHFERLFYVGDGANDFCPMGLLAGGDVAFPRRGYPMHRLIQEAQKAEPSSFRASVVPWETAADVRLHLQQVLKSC
rCAG RNA binder: binders of r(CAG) RNA repeats, primary screen, biochemical, fluorescence. r(CAG) RNA repeat, TO-PRO-1 dye displacement fluorescence. AID 651821, 2012. hit rate 1.3% among 370,000. inhibition, % at 3 µM;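 active means inhibition above the plate cutoff, the mean of all test compounds on that plate plus 3 SD, cut at about 35% in these data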;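 further: higher means more dye released from RNA so lower well fluorescence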
A number is an active result; . = inactive; / = no result given. Rows were chosen to be rich in hits. Some 5.4% of all compounds tested hit in one or more screens of this group.

SMILES | aDG glyco up | APOBEC3A inh | ALR inh | APOBEC3G inh | PHOSPHO1 block | rCAG RNA binder
COc1cc(C(=S)N2CCCCC2)ccc1O | . | . | 82.1 | . | . | .
C=CCOC(=O)Nc1nc(CCNC(=O)OC(C)(C)C)c(C(=O)OC)s1 | . | / | / | / | / | .
Cc1[nH]n(-c2ccccc2)c(=O)c1/C=N/N(C)c1ccccc1 | . | . | 81.6 | . | . | .
COc1ccccc1-c1nnc2n1N=C(C(C)(C)C)CS2 | . | . | . | . | . | .
COc1ccc(NC2CCCN(C(=O)c3cccc(N4CCNC4=O)c3)C2)cc1 (centres undefined) | . | . | 99.3 | . | . | .
COc1ccc2c3c(cccc13)C(=O)N(O)C2=O | . | / | / | / | . | .
COCCCNC(=O)c1ccc(Cn2c(=O)c3ccccc3n(Cc3ccc(C(C)C)cc3)c2=O)cc1 | / | / | / | / | / | .
COc1ccc(C2=NN(c3nc(-c4ccccc4)c(CC(=O)O)s3)C(c3ccco3)C2)cc1 (centres undefined) | . | / | . | / | . | 45.7
O=c1c(-c2ccc(O)cc2)coc2c(C3O[C@H](CO)[C@@H](O)[C@H](O)[C@H]3O)c(O)ccc12 (some centres undefined) | . | . | 99.0 | . | . | .
CC(=O)Nc1ccc(NC(=O)COC(=O)Cc2c[nH]c3ccccc23)cc1 | . | . | 83 | . | . | .
COC(=O)[C@]12C[C@H](CC(=O)N3CCOCC3)C(=O)N(CCC3=CCCCC3)C1=C[C@H](C(C)(C)C)O[C@@H]2C | / | / | / | / | / | .
COc1cccc(NC(=S)NNC(=O)Cn2nc(C(F)(F)F)cc2C)c1 | . | . | . | . | . | .
Clc1cnc(N/N=C/c2ccncc2)c(Cl)c1 | . | . | . | . | . | .
Cc1ccc(C(=O)O/N=C(\N)c2ccccn2)c(Cl)c1 | . | . | 91 | . | . | .
CCCCOc1ccc(C(=O)C(CN2CCOCC2)c2ccccc2)cc1 (centres undefined) | . | . | . | . | . | .
Cc1ccc(CNC(=O)c2ccc3c(=O)n(CC4CCCO4)c(=S)[nH]c3c2)cc1 (centres undefined) | . | . | . | . | . | .
CC(=O)OCC(=O)C1(O)CCC2C3CCC4=CC(=O)CCC4(C)C3(F)C(O)CC21C (centres undefined) | . | / | / | / | / | .
COc1cc(/C=N/NC(=O)Cn2cnc3c2c(=O)n(C)c(=O)n3C)ccc1O | . | . | 100 | . | . | .
COC(=O)C1=C(C)NC(C)=C(C(=O)OC)C(N2C(=O)CCC2=O)C1 (centres undefined) | / | / | / | / | / | .
CCn1c(-c2cc(OC)c(OC)c(OC)c2)n[nH]c1=S | . | . | 96.8 | . | . | .
Oc1c(Cl)cc(Cl)cc1C=Nc1ccc2c(c1)OCCO2 | . | . | . | . | . | .
O=C(CCSc1ccc(Cl)cc1)NCc1ccccn1 | . | . | . | . | . | .
COC(=O)C1=C(C)N(Cc2cccc(C(F)(F)F)c2)C(=NCc2ccc(OC)cc2)NC1c1cccc(C(F)(F)F)c1 (centres undefined) | / | / | / | / | / | .
O=C(NCCN1CCC(Cc2ccccc2)CC1)C1CCCN(S(=O)(=O)c2ccccc2)C1 (centres undefined) | / | / | / | / | / | .
O=C(Cn1nnc(-c2ccccc2F)n1)OCC(=O)c1ccccc1 | . | . | 93 | . | . | .
SMILES | aDG glyco up | APOBEC3A inh | ALR inh | APOBEC3G inh | PHOSPHO1 block | rCAG RNA binder
CN1CCCC(CC2c3ccccc3Sc3ccccc32)C1 (centres undefined) | . | . | . | . | / | .
COC(=O)[C@]12C[C@H](CC(=O)NCc3ccc(OC)c(OC)c3)C(=O)N(Cc3ccc4c(c3)OCO4)C1=C[C@H](COCc1ccccc1)O[C@@H]2C | / | / | / | / | / | .
COc1ccc(/C=C2\SC(=Nc3ccccc3)NC2=O)cc1 | / | . | . | . | . | /
O=C(NCc1cccnc1)C(=O)NCC(c1ccco1)N1CCN(c2ccccc2)CC1 (centres undefined) | . | . | 98.2 | . | . | .
COc1cccc(N2CCN(C(=O)CSc3nc4ncccc4[nH]3)CC2)c1 | / | / | / | / | / | .
Cc1oc(-c2ccccc2)nc1CS(=O)CC(=O)O (centres undefined) | . | . | / | . | . | .
Cc1cc(N2CCN(CC(C)(C)O)C[C@@H]2C)ccc1N1CCN(CC(C)(C)O)[C@@H](C)C1 | / | / | / | / | / | .
CCCCn1c(SCn2nnc3ccccc3c2=O)nc2cc(S(N)(=O)=O)ccc21 | . | . | . | . | . | .
Cc1cc(C)cc(Cn2ncc(Cl)c(Cl)c2=O)c1 | / | / | 96 | / | . | .
COc1ccc(S(=O)(=O)Nc2c(C(=O)O)[nH]c3ccc(OC)cc23)cc1 | . | . | 98 | . | . | .
NC(=O)[C@@H]1CCCN1C(=O)[C@H]1O[C@@H](n2ccc(N)nc2=O)[C@H](O)[C@@H]1O | / | / | / | / | / | .
CC(=O)n1c(=O)c2ccccc2c(=O)n1-c1ccccc1 | . | . | 97.9 | . | / | .
CCCn1c(SCC(=O)c2ccc3c(c2)NC(=O)CO3)nc2ccccc21 | . | . | 98.8 | . | . | .
CCOC(=O)c1c(-c2cccs2)csc1NC(=O)c1ccco1 | . | . | . | . | . | .
CNC(=S)Nc1ccc2[nH]c(=O)[nH]c2c1 | . | . | . | . | . | .
COc1ccc(CN2C(=O)c3cccnc3C2=O)cc1S(=O)(=O)NC1CCCCC1 | . | . | . | . | 69 | .
CCCCOCCCNC(=O)C[C@H]1C[C@@]2(C(=O)OC)C(=C[C@H](C(C)(C)C)O[C@@H]2C)N(Cc2ccco2)C1=O | / | / | / | / | / | .
Cc1ccc(N=C2C(=S)N(c3ccc(C)cc3)C(=N)N2/N=C/c2ccc(Cl)cc2)cc1 | . | . | 95.8 | . | . | .
O=C1c2ccccc2CC1Sc1nnc(-c2ccccn2)o1 (centres undefined) | . | / | / | / | 69 | .
CC1(C)Oc2ccc3ccc(=O)oc3c2/C(=C/NNC(N)=S)C1=O | . | . | 87.8 | . | . | .
O=C(NC(C(=O)N1CCCC1C(=O)NC1CCCC1)c1ccccc1)c1cccs1 (centres undefined) | / | / | / | / | / | .
CCc1cc(C(=O)N/N=C/c2ccc(O)cc2O)c2ccccc2n1 | . | . | 83.3 | . | . | .
COc1ccc(C(C)=O)cc1Cn1c(C)c(C(=O)NCc2cccc(C)c2)sc1=O | . | / | / | / | / | .
COc1cccc(C2c3[nH]c4ccccc4c3C[C@H]3C(=O)N(c4ccccc4C(=O)NCCCN4CCOCC4)C(=O)N23)c1 (some centres undefined) | . | . | 99 | . | . | .
O=C(NC1CCCCN(Cc2cccc(Cl)c2)C1=O)c1ccc(COc2ccccc2)cc1 (centres undefined) | / | / | / | / | / | .
COc1ccc(NC2CCCCC2NS(=O)(=O)c2ccc(C)cc2)cc1 (centres undefined) | . | . | 87.3 | . | . | .
COc1cc(/C=C2/NC(=O)N(Cc3ccccc3F)C2=O)cc(OC)c1O | . | . | 99 | . | . | .

Screening results from PubChem.
